Wnt act = Wnt/beta-catenin pathway activation; Wnt/beta-catenin reporter cell assay, activator, plate reader; activation, % at 9.35 µM; 300,000 tested, 1.2% active; AID 743398; in the data active = activation above about 30%, passing the limit was not always enough; inconclusive = no clear call, values can overlap the other calls;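 note: 0% = neutral control wells and 100% = positive control wells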
HSF-1 act = increases HSF-1 driven luciferase reporter signal. NIH3T3-HGL HSF-1 luciferase reporter, MG132, 8 h; 100% = twice DMSO control signal. activation, % at 9 µM. 300,000 tested, 1.7% active;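 active = mean replicate activation of at least 50% with a set share of replicates each reaching 50%; inconclusive = only one of those two conditions met; inactive = mean below 50% and too few replicates reaching it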;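 note: 0% = median of the neutral control wells and 100% = twice that signal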
HSF1 inhib = HSF1 inhibition; NIH3T3-HGL HSE-luciferase, MG132-induced, luminescence 8 h; active compounds read low; activity change, negative = inhibition, % at 7.5 µM (by protocol); 300,000 tested, 0.77% active; AID 2098;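 active = more than half of replicate wells show activity change below -50%, luminescence cut by over half; inconclusive = some wells, but at most half, below -50%; inactive = no replicate well below -50%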;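 note: luciferase reports HSF-1 transcriptional activity via heat shock element; 0% = median of DMSO wells and -100% = zero luminescence signal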
esBAF inh = SWI/SNF esBAF complex inhibition; 350,000 tested, 2% active; reporter increase, % at 12.5 µM; mouse ES cells, Bmi1-luciferase knock-in reporter, 24 h; 100% = twice the neutral-well signal; in the data active = activation above about 40%; inconclusive = no clear call, values can overlap the other calls;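 note: 0% = median of the plate's neutral control wells and 100% = double that signal; a rise in the Bmi1 reporter signal indicates esBAF inhibition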
MITF TRPM1 HTS = activators of MITF-driven TRPM1 promoter activity in SK-MEL-5 cells; AID 588334; 300,000 tested, 0.75% active; SK-MEL-5 TRPM1-promoter luciferase, 24 h; % of positive control, neutral wells = 0; activation, % at 12.5 µM;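 active = mean activation of at least 80% with every replicate also reaching 80%; inconclusive = mean reaches 80% but some replicate falls short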;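 note: 0% = neutral control wells and 100% = parthenolide positive control wells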
An asterisk follows results filed as active; ? = inconclusive; / = no result shown. Sampled rows, rich in hits. Any-hit rate of the full collection: about 3.9%.

SMILES	Wnt act	HSF-1 act	HSF1 inhib	esBAF inh	MITF TRPM1 HTS
Oc1ccc(COCc2ccccc2)c2cccnc12	1	-18	-8	60*	-25
C[C@@H]1CN([C@@H](C)CO)C(=O)c2cc(NC(=O)Nc3ccccc3)ccc2O[C@@H]1CN(C)CC1CC1	/	/	/	1	/
COc1ccc(C#Cc2ccc3c(c2)[C@@H]2[C@@H](CCN2S(=O)(=O)C2=NC(C)C=N2)[C@H](CO)N3C)cc1 (some centres not stated)	/	/	/	1	/
Cc1cc(SCC(=O)Nc2ncc(Cl)cc2Cl)nc2ccccc12	9	54*	32	/	5
COc1cc(C(O)P(=O)(OC2CCCCC2)c2ccc(N(C)C)cc2)cc(OC)c1OC (configuration not stated)	/	57*	28	-2	-5
COc1cc(OC)cc(-c2cc3ccccc3c(=O)o2)c1	9	/	/	48*	40
ClC(Cl)c1nnc(-c2ccccc2)c(-c2c[nH]c3ccccc23)n1	/	57*	20	/	-40
O=C(Nc1cccc(Br)c1)c1cc2ccccc2o1	-3	86*	56	/	52
Cc1n[nH]c(=O)n1-c1ccc(OCc2ccccc2)cc1	5	28	17	44*	51
CCOC(=O)COc1ccc2ccccc2c1/C=C/[N+](=O)[O-]	-13	177*	139	/	-83
CCOC(=O)CSc1nc2ccc(C)cc2cc1C#N	-1	68*	32	71*	134*
Cc1ccc(/C=N/N2CCN(c3ccccc3)CC2)cc1	7	36	14	/	73
COCc1cn(CC[C@H]2CC[C@H](NC(=O)Nc3ccc(Cl)cc3)[C@@H](CO)O2)nn1	/	/	/	2	/
CN(C)c1ccc(NC(=O)Cn2cc3c(n2)CCCC3)cc1	7	0	-1	44*	3
CCOCCCNC(=S)N(Cc1ccco1)Cc1cc2cc3c(cc2[nH]c1=O)OCCO3	-1	38	28	/	-13
CN1c2ccc(Br)cc2[C@H]2[C@H](CCN2C(=O)Nc2ccccc2F)[C@H]1CO	/	/	/	21	/
CC(/C=C/c1ccccc1)=N\NC(N)=S	28	15	5	50*	/
N#Cc1cnc(Nc2ccc(F)cc2)nc1N	1	72*	31	/	/
Cc1cc(NC(=O)CSc2nnc(COc3cccc(C)c3C)n2Cc2ccco2)no1	-1	33	8	-1	-4
CCOC(=O)C(c1ccccc1)C(Nc1ccc(F)cc1)c1ccccn1 (configuration not stated)	0	16	-5	-8	/
Cc1ccc(S(=O)(=O)N(C)C[C@@H]2OCCCC[C@H](C)Oc3ccc(NC(=O)c4ccccc4)cc3C(=O)N([C@@H](C)CO)C[C@H]2C)cc1	/	/	/	-4	/
Cc1cc(C(=O)CSc2ncccn2)c(C)n1Cc1ccco1	20	45	39	28	33
O=C(O)CC1=C(O)C(=O)N(c2ccccc2)C1c1ccc(Cl)cc1 (configuration not stated)	-1	-3	7	9	-7
C[C@H]1CN([C@@H](C)CO)C(=O)c2cc(NC(=O)Cc3ccccc3)ccc2O[C@H]1CN(C)C(=O)Nc1ccc2c(c1)OCO2	/	/	/	71*	/
CC(C)(C)C(=O)Nc1cc2nn(-c3ccccc3)nc2cc1Cl	/	/	/	-78	-84
SMILES	Wnt act	HSF-1 act	HSF1 inhib	esBAF inh	MITF TRPM1 HTS
Cn1cc(Cl)c(C(=O)Nc2cccc(Cl)c2Cl)n1	/	1	7	71*	54
CC(=O)c1sc(NC(=O)c2ccccc2C)nc1C	9	8	11	76*	67
CCOC(=O)c1nn(-c2ccc(C)cc2)c2nc(Nc3ccccc3)cc(=O)n12	/	13	8	-13	-5
Cc1ccc(C(=O)CC(SCC(=O)O)c2ccc([N+](=O)[O-])cc2)cc1 (configuration not stated)	90*	16	0	/	14
O=C(O)c1ccc(Nc2nc(-c3cc4ccccc4oc3=O)cs2)cc1O	13	65*	22	/	-3
COc1cc(/C=N/NC(=O)C(=O)Nc2ccccn2)ccc1O	2	-17	0	/	5
O=C(COC(=O)c1ccccc1Nc1ccc(SC(F)F)cc1)NCc1ccco1	13	33	22	25	-5
Cc1nc(C)c(-c2csc(NCc3ccco3)n2)s1	11	-1	-4	62*	68
Cc1cc(/C=C2\Cc3ccccc3C2=O)c(C)n1-c1ccccc1	-6	-74	-75*	/	-43
CCCCNC(=S)NNC(=O)c1csc(CC)c1	13	33	14	19	4
C[C@H]1CN([C@@H](C)CO)C(=O)c2cc(C#CCN(C)C)cnc2O[C@@H]1CN(C)C(=O)Nc1cc(F)ccc1F	/	/	/	-3	/
O=C(N/N=C/c1ccc(F)cc1)c1ccc(Br)cc1	6	0	0	37	52
COc1ccc(CCNC(=O)c2ccc3nc(N4CCCCC4)sc3c2)cc1OC	-5	-3	-3	51*	/
CCN1C=CC(=C2C(=O)c3ccccc3C2=O)C=C1	/	-79	-76*	-83	-98
COc1ccc(-c2cc(C(=O)Nc3cc(Cl)ccc3OC)no2)cc1	-1	-3	-6	-1	-17
Cc1cc(C)nc(NS(=O)(=O)c2ccccc2)n1	/	8	1	0	-10
Nc1ccc(Sc2cnn(-c3ccccc3)c(=O)c2Cl)cc1	/	57*	21	18	-12
c1csc(-c2nc(-c3ccc(-c4ccon4)s3)no2)c1	42*	40	9	/	38
CC(C)c1ccc(-c2nc3ccccc3s2)cc1	-21	-92	-91*	/	-93
CNC[C@@H]1Oc2ccc(NC(=O)Cc3cn(C)c4ccccc34)cc2C(=O)N([C@@H](C)CO)C[C@H]1C	/	/	/	-3	/
CCCN1C[C@@H](C)[C@H](OC)CN(C)C(=O)c2ccc(NC(=O)c3ccc(F)cc3)cc2OC[C@@H]1C	/	/	/	0	/
COc1ccc(CC(=O)NCc2ccc3c(c2)OCO3)cc1	/	4	-3	/	8
C[C@@H]1CN([C@H](C)CO)S(=O)(=O)c2ccc(C#CCN(C)C)cc2O[C@@H]1CN(C)C(=O)C1CC1	/	/	/	0	/
CC1CCc2nc3sc4c(c3c(N)c2C1)CCCC4 (configuration not stated)	45*	35	21	/	58
Cc1cc(N(C)C)c(C#N)c(NCc2ccccc2)n1	/	93*	50	-6	25
C[C@@H]1CN([C@@H](C)CO)C(=O)c2ccccc2-c2ccccc2CO[C@@H]1CN(C)S(C)(=O)=O	/	/	/	-6	/
C[C@@H]1CCCCO[C@@H](CN(C)C(=O)C2CCCCC2)[C@@H](C)CN([C@@H](C)CO)C(=O)c2cc(NC(=O)Nc3ccc(C(F)(F)F)cc3)ccc2O1	/	/	/	-9	/
COc1ccc2oc(C(=O)Nc3ccccn3)c(C)c2c1	43*	33	14	-49	-8
C(#Cc1ccccc1)CN1CCN(c2ccccn2)CC1	0	-79	-72*	/	10
CCCNC(=O)NC[C@@H]1[C@@H](c2ccc(C3=CCCCC3)cc2)[C@@H](CO)N1C(C)=O	/	/	/	-4	/
